This passage reports growth inhibition, inhibition and outcome results from PubChem BioAssay.

Values without a mark were called inactive. For part of these data: Results with a measured potency or affinity are listed apart. Calls of active or inactive are those of the source. Unless noted, no rule for the calls is given here.

Assay [1] in a line: antimalarial activity against Dd2 strain (AID 2302;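 active = growth inhibition above 50% at the single 2 µM test dose, taken to imply half-maximal potency below 2 µM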;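 also: 0% = DMSO untreated growth and 100% = chloroquine plus artemisinin killed control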). The conditions noted are these: P. falciparum Dd2 in RBCs, LDH growth readout, 72 h; at 2 µM; hits give high values.
Assay [2] can be described thus: human hepatoma cell viability loss – ATP luminescence, cytotoxicity control for P. falciparum antimalarial project, primary screen (AID 2303;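 active = inhibition above 50%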;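 also: 0% = DMSO wells and 100% = digitonin-killed cells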). The note with it: HepG2 viability, 24-48 h, at 10 µM, hits give high values.
Assay [3] deals with L-lactate dehydrogenase (Plasmodium falciparum (isolate CDC / Honduras)) (UniProt Q27743). The assay can be described thus: PfLDH activity inhibition – cell lysate, 3D7 strain, counter-screen for P. falciparum growth inhibition project (AID 2304).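 Also: 0% = vehicle and 100% = reference inhibitor.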 The conditions noted are these: P. falciparum 3D7 crude extract, LDH APAD/NBT absorbance; at 2 µM; hits give high values.
Assay [4] is described as follows: inhibition of 3D7 malaria parasite growth – strain 3D7 (AID 2306).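 Also: 0% = DMSO wells and 100% = chloroquine plus artemisinin control wells.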 The conditions noted are these: P. falciparum 3D7 erythrocytic growth, LDH absorbance, 72 h; at 2 µM; hits give high values.
In assay [5] the target is Calcium-dependent protein kinase 1 (Plasmodium falciparum (isolate 3D7)) (UniProt P62344). The experiment in a line: PfCDPK1 kinase inhibitors, biochemical, TCAMS library (AID 1159585; cut-off not given, nearly all actives have IC50 up to about 0.98 µM;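 also: inhibitors leave more ATP so luminescence rises with inhibition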). The conditions noted are these: recombinant PfCDPK1, Kinase-Glo ATP depletion luminescence. A general note: Kinase-Glo measures the ATP left after a reaction by luminescence.
Assay [6] has as its target Plasmodium falciparum protein kinase 6 (PK6, PF3D7_1337100) (UniProt Q8IDW1). The experiment in a line: PfPK6 kinase inhibitors, biochemical, TCAMS library (AID 1159586). The conditions noted are these: recombinant PfPK6, Kinase-Glo ATP depletion luminescence.
Assay [7] deals with Protein kinase 7 (PK7), Plasmodium falciparum 3D7 (PF3D7_0213400) (UniProt Q7YTF7). The assay can be described thus: inhibition of Plasmodium PK7 catalytic activity – biochemical, TCAMS antimalarial set, Kinase-Glo luminescence (AID 1159587). The conditions noted are these: recombinant PfPK7, Kinase-Glo ATP depletion luminescence.
The target in assay [8] is Calcium-dependent protein kinase 4 (Plasmodium falciparum (isolate 3D7)) (UniProt Q8IBS5). The assay can be described thus: PfCDPK4 kinase inhibitors, biochemical, TCAMS library (AID 1159588; cut-off not given, nearly all actives have IC50 up to about 0.91 µM). The note with it: recombinant PfCDPK4, Kinase-Glo ATP depletion luminescence.
Calcium-dependent protein kinase 4 (Plasmodium falciparum (isolate 3D7)), sequence (Q8IBS5 whole entry, looked up): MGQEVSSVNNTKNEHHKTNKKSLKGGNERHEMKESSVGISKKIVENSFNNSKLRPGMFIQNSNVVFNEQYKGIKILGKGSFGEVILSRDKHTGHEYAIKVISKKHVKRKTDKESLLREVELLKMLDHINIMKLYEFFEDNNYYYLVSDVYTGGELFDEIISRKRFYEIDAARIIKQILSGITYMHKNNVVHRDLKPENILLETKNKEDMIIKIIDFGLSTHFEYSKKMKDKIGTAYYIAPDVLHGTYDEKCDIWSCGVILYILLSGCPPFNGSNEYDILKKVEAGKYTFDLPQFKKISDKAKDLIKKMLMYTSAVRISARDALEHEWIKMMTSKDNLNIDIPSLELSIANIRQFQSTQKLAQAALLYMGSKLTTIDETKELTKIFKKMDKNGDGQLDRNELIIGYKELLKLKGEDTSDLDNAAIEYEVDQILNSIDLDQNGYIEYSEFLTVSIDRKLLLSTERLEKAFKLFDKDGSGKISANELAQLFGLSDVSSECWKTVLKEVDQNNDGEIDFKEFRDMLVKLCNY

L-lactate dehydrogenase (Plasmodium falciparum (isolate CDC / Honduras)), sequence (Q27743 whole entry, looked up): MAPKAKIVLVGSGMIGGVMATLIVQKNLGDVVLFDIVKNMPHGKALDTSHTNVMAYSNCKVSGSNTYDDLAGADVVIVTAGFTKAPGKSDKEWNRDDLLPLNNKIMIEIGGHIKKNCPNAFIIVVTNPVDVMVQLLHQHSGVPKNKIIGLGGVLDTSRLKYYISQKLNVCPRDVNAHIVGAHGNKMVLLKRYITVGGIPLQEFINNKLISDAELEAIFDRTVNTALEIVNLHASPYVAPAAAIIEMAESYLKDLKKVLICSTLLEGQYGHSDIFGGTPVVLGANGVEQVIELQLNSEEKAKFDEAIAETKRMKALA
Calcium-dependent protein kinase 1 (Plasmodium falciparum (isolate 3D7)), sequence (P62344 whole entry, looked up): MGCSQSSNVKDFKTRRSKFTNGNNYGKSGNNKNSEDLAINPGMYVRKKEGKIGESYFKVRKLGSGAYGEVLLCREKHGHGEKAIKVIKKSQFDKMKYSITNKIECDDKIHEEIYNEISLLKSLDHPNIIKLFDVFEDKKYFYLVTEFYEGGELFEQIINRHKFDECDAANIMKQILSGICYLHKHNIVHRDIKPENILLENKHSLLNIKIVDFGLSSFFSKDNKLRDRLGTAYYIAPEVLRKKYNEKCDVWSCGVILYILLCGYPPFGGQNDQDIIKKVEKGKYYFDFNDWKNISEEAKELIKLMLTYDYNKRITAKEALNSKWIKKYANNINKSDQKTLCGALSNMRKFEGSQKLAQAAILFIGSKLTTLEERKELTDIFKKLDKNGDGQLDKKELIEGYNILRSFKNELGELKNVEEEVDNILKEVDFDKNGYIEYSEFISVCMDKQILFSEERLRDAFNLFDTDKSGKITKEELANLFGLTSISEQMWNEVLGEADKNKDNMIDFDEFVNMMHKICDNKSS
Protein kinase 7 (PK7), Plasmodium falciparum 3D7 (PF3D7_0213400), sequence (Q7YTF7 1-343): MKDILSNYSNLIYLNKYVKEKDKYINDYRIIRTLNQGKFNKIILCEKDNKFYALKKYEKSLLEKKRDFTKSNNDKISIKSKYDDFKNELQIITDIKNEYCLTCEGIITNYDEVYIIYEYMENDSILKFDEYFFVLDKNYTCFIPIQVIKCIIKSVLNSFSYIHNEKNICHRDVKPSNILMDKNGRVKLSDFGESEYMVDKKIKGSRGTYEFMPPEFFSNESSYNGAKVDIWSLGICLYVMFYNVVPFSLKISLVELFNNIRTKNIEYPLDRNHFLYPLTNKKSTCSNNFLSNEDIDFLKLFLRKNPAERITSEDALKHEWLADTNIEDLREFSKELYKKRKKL
Plasmodium falciparum protein kinase 6 (PK6, PF3D7_1337100), sequence (Q8IDW1 1-305): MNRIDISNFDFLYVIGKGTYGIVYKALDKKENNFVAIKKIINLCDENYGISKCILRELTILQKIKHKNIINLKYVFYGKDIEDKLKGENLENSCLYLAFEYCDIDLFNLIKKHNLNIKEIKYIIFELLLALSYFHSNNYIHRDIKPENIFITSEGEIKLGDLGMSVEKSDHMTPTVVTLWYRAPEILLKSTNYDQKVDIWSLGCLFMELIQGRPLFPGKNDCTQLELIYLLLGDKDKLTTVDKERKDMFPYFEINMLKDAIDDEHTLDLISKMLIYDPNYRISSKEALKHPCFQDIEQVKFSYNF

Take `O=C(NCc1ccccc1F)c1ccc(N2CCC(NCc3cccc(-n4cccn4)c3)CC2)cc1`: the results for the growth inhibition in assay [1] and in assay [4] were 3% and 89% (active), respectively. The figures for the inhibition in assay [2] and in assay [3] were 9% and 4%, respectively. For the same compound, the result in assay [5], in assay [6], in assay [7] and in assay [8] was inactive.
On to `Cc1cc2nc(-c3ccc(C(=O)NCc4cccc(F)c4)cc3)[nH]c2cc1C`, for which the results for the growth inhibition in assay [1] and in assay [4] were 6% and 91% (active), respectively. For the same compound, the inhibition in assay [2] and in assay [3] was -5% throughout. Besides, the result in assay [5], in assay [6], in assay [7] and in assay [8] was inactive.
For the compound `O=C(NC(=Cc1cccc([N+](=O)[O-])c1)c1nc2ccccc2[nH]1)c1cccc(Br)c1`, the growth inhibition in assay [1] was 88% (active); in assay [4] it was 85% (active). The inhibition (usually the drop in the measured response relative to a control, in per cent) in assay [2] is -1%; in assay [3], 0%. The result in assay [5], in assay [6], in assay [7] and in assay [8] was inactive.
Regarding `CN(CCCCCNC(=O)/C=C/c1ccc(Cl)c(Cl)c1)CCCCc1c[nH]c2ccccc12`, the figures for the growth inhibition in assay [1] and in assay [4] were 15% and 90% (active), respectively. Further, the inhibition was 17% in assay [2] and 2% in assay [3]. The result in assay [5], in assay [6], in assay [7] and in assay [8] was inactive.
Take `Cc1ccc(NC(=O)c2cn(-c3ccccc3)nc2-c2ccc(F)cc2)cc1[N+](=O)[O-]`: the growth inhibition in assay [1] was 38%; in assay [4], 92% (active). Besides, the inhibition was 6% in assay [2] and 8% in assay [3]. Further, the outcome in assay [5], in assay [6], in assay [7] and in assay [8] was inactive.
On to `CCOc1cc(C(=O)NCCc2ccc(Cl)c(Cl)c2)ccc1-c1nc2ccc(Cl)cc2[nH]1`, for which the growth inhibition in assay [1] is 47%; in assay [4], 100% (active). Also, the values for the inhibition in assay [2] and in assay [3] were 9% and -4%, respectively. In addition, the outcome in assay [5], in assay [6], in assay [7] and in assay [8] was inactive.
Take `CSCCCN1CCC(O)(c2ccc3oc(C(=O)Nc4ccc5sc(C)nc5c4)cc3c2)CC1`: the values for the growth inhibition in assay [1] and in assay [4] were 69% (active) and 101% (active), respectively. Also, the inhibition in assay [2] is 10%; in assay [3], 4%. The outcome in assay [5], in assay [6], in assay [7] and in assay [8] was inactive.
As for `CNC(=O)c1cc(Nc2nnc(-c3ccc(C)c(S(=O)(=O)NC4CCCCC4)c3)c3ccccc23)ccc1OC`, the growth inhibition was 61% (active) in assay [1] and 87% (active) in assay [4]. The inhibition in assay [2] is -10%; in assay [3], 5%. Further, the result in assay [5], in assay [6], in assay [7] and in assay [8] was inactive.
In the case of `CN(C)CCCOc1ccc(CNCC(C)(C)c2nc(-c3ccc(Cl)c(O)c3)c(-c3ccncc3)[nH]2)cc1`, the growth inhibition in assay [1] is 58% (active); in assay [4], 102% (active). For the same compound, the figures for the inhibition in assay [2] and in assay [3] were 64% (active) and -2%, respectively. The outcome in assay [5], in assay [6], in assay [7] and in assay [8] was inactive.
With `Cc1nc2ccc([N+](=O)[O-])cc2c(=O)n1OCc1ccccc1`, the growth inhibition in assay [1] was -1%; in assay [4], 98% (active). The figures for the inhibition in assay [2] and in assay [3] were 2% and -2%, respectively. Besides, the result in assay [5], in assay [6], in assay [7] and in assay [8] was inactive.
Turning to `CN1CCC(C(=O)N(Cc2ccc(-c3ccc(CNCCc4ccccc4)cn3)cc2)C2Cc3ccccc3C2)CC1`, the values for the growth inhibition in assay [1] and in assay [4] were 97% (active) and 88% (active), respectively. Moreover, the inhibition was 65% (active) in assay [2] and -2% in assay [3]. Moreover, the outcome in assay [5], in assay [6], in assay [7] and in assay [8] was inactive.
With `COc1ccc2nccc([C@@H](O)CN3CCC(NCc4cc5c(F)ccc(F)c5[nH]4)CC3)c2n1`, the growth inhibition in assay [1] was 76% (active); in assay [4] it was 101% (active). The inhibition in assay [2] was 22%; in assay [3] it was -6%. Further, the outcome in assay [5], in assay [6], in assay [7] and in assay [8] was inactive.
With `COc1ccc2c(c1)nc(CN=C(N)N)n2Cc1ccc(Cl)cc1`, the growth inhibition is 99% (active) in assay [1] and 102% (active) in assay [4]. In addition, the inhibition in assay [2] was 12%; in assay [3], 4%. The outcome in assay [5], in assay [6], in assay [7] and in assay [8] was inactive.
For `CCCCCCN1CCC(NCc2ccc(CN(C)C)cc2)CC1`, the figures for the growth inhibition in assay [1] and in assay [4] were 26% and 92% (active), respectively. Further, the inhibition in assay [2] was 18%; in assay [3] it was 1%. For the same compound, the result in assay [5], in assay [6], in assay [7] and in assay [8] was inactive.
Regarding `COc1ccc(-c2ccc(NC(=O)c3cccc(Cl)c3)cc2)cc1CN1CCCC1`, the growth inhibition in assay [1] was 84% (active); in assay [4] it was 100% (active). Besides, the results for the inhibition in assay [2] and in assay [3] were 35% and 4%, respectively. The outcome in assay [5], in assay [6], in assay [7] and in assay [8] was inactive.
`O=C1COc2ccc3ccccc3c21`: the figures for the growth inhibition in assay [1] and in assay [4] were 3% and 99% (active), respectively. Also, the inhibition in assay [2] was -3%; in assay [3], 6%. The result in assay [5], in assay [6], in assay [7] and in assay [8] was inactive.
Turning to `Cc1cc(NC(=O)Nc2ccc3ncccc3c2)c2ccccc2n1`, the growth inhibition in assay [1] was 27%; in assay [4] it was 93% (active). Further, the inhibition in assay [2] is 6%; in assay [3] it was -3%. The result in assay [5], in assay [6], in assay [7] and in assay [8] was inactive.
Consider `O=C(Nc1ccc(-c2nc3ccccc3[nH]2)cc1)c1cccc(S(=O)(=O)N2CCOCC2)c1`, for which the growth inhibition is 43% in assay [1] and 89% (active) in assay [4]. Also, the inhibition in assay [2] is 6%; in assay [3], -5%. The result in assay [5], in assay [6], in assay [7] and in assay [8] was inactive.
As for `CCCc1cc(C)ccc1OCCCON1C(NC(=O)OCC)=NC(NC(=O)OCC)=NC1(C)C`, the growth inhibition in assay [1] is 97% (active); in assay [4], 95% (active). In addition, the figures for the inhibition in assay [2] and in assay [3] were 62% (active) and 0%, respectively. Besides, the result in assay [5], in assay [6], in assay [7] and in assay [8] was inactive.
Consider `COC(=O)c1sc2ccccc2c1NC(=O)c1ccc(C)c(C)c1`, for which the growth inhibition in assay [1] was 48%; in assay [4], 88% (active). The inhibition in assay [2] is 4%; in assay [3], -7%. The result in assay [5], in assay [6], in assay [7] and in assay [8] was inactive.
In the case of `NCCCNc1nc(Nc2ccc(C(F)(F)F)cc2F)c2c(=O)[nH]ccc2n1`, the growth inhibition in assay [1] is 15%; in assay [4], 95% (active). In addition, the inhibition in assay [2] is 23%; in assay [3], -1%. Also, the outcome in assay [5], in assay [6], in assay [7] and in assay [8] was inactive.
